# Activity calls are given as the source filed them. Unless noted, no rule for the calls is given here.
# Assays:
# [1] = tested on: XIP peptide (Xip251-270) binding; assay: small-molecule binders of XIP peptide, primary screen, biochemical, small-molecule microarray, fluorescence 635/667 nm, 0.1 µg/mL protein (AID 1182); conditions: fluorescent protein binding, 635 nm, higher = more signal, called active from +8 up or from −8 down
# XIP peptide (Xip251-270) = assay: small-molecule binders of XIP peptide, primary screen, biochemical, small-molecule microarray, fluorescence 635/667 nm, 0.5 µg/mL protein (AID 1183); conditions: small-molecule microarray binding, fluorescence 635 nm; higher = more signal
# [2] = Plasmodium falciparum growth inhibition, primary screen, strain 3D7, DAPI fluorescence, 100 nL (AID 1184);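 also: parasites grown inside human red blood cells in medium with human serum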; conditions: P. falciparum 3D7 growth, 3 d, higher = more signal
# [3] = biological target: Homeobox protein Hox-A13 (Mus musculus) (UniProt Q62424); assay: inhibitors of HoxA13-DNA binding, primary screen, biochemical, fluorescence polarization, labeled oligonucleotide (AID 1185); conditions: 15 min, higher = more signal, called active from +8 up or from −8 down
# [4] = inhibitors of hydroxyurea-induced Chk1 phosphorylation, primary screen, imaging, HeLa, phospho-Chk1 antibody, percent positive cells (AID 1186); conditions: hydroxyurea-induced phospho-Chk1 immunofluorescence imaging, higher = more signal
# [5] = inhibitors of hydroxyurea-induced Chk1 phosphorylation, primary screen, imaging, HeLa, phospho-Chk1 nuclear intensity (AID 1187); conditions: hydroxyurea-induced phospho-Chk1 immunofluorescence imaging, higher = more signal
# Chain of Homeobox protein Hox-A13 (Mus musculus) (Q62424 whole entry, looked up): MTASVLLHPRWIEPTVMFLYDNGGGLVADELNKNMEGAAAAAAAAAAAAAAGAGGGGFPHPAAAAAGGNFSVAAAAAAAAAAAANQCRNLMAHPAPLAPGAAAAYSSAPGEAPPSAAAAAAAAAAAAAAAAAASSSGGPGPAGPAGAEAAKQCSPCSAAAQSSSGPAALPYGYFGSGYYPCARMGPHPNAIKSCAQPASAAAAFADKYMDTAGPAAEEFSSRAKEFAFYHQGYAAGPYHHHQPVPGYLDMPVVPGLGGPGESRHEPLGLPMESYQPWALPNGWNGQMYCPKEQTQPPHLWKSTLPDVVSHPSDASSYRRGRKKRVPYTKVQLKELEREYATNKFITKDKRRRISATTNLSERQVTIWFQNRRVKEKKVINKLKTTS
Structure (SMILES),composite z-score [1],composite z-score (XIP peptide (Xip251-270)),z-score [2],z-score [3],z-score [4],z-score [5]
CCN1C(C)=C(C(=O)OC)[C@@H](c2ccccc2)N2C(=O)[C@@]3(C(=O)OC)O[C@@]12[C@@H]1C(=O)N(C)C(=O)[C@@H]13,1.38 (inactive),0.87,-0.138,-0.663 (inactive),–,–
CO[C@H]1COC(=O)[C@H](Cc2ccccc2)NC(=O)CC=C[C@@H](C)[C@H](OC)COC(=O)CC=C[C@@H]1C,-0.707 (inactive),0.0418,0.0348,1.05 (inactive),–,–
C[C@H]1COC(=O)[C@H](Cc2ccccc2)NC(=O)[C@@H](C)COC(=O)[C@H](Cc2ccccc2)NC1=O,0.767 (inactive),0.342,-0.703,1.01 (inactive),–,–
C[C@@H]1CC[C@H]2C(=O)N3[C@@H](CC[C@@H](C)[C@@H]3c3cccc(N4CCOCC4)c3)C(=O)N2[C@H]1c1cccc(Br)c1,0.806 (inactive),0.541,0.656,-5.55 (inactive),–,–
CSCC[C@@H]1NC(=O)CC=C[C@@H](C)COC(=O)[C@H](CCSC)NC(=O)CC=C[C@@H](C)COC1=O,0.223 (inactive),-0.467,-0.145,1.03 (inactive),–,–
CO[C@H]1COC(=O)CC=C[C@H](C)COC(=O)[C@@H](OCc2ccccc2)C=C[C@@H]1C,0.225 (inactive),0.547,-1.58,1.89 (inactive),–,–
COc1cccc([C@H]2N[C@H](C(=O)O)CC[C@@H]2C)c1,0.253 (inactive),-0.567,-1.4,3.05 (inactive),–,–
C[C@H]1COC(=O)[C@@H]2CCCN2C(=O)[C@@H](C)COC(=O)[C@@H]2CCCN2C1=O,-0.0153 (inactive),0.454,-0.12,-5.05 (inactive),–,–
CCC(=O)[C@]12O[C@@]3([C@@H]4C(=O)OCC[C@@H]41)N(CC)C(C)=C(C(=O)OC)[C@@H](c1ccccc1)N3C2=O,0.592 (inactive),-0.499,-1.06,-0.864 (inactive),–,–
CCC(=O)[C@]12O[C@@]3([C@@H]4C(=O)OCC[C@@H]41)N(Cc1ccccc1)C(C)=C(C(=O)OC)[C@@H](c1ccccc1)N3C2=O,0.195 (inactive),-0.573,1.24,-4.26 (inactive),–,–
CO[C@H]1COC(=O)[C@H](C)NC(=O)CC=C[C@@H](C)[C@H](NS(=O)(=O)c2ccc(C)cc2)COC(=O)[C@@H](OCc2ccccc2)C=C[C@@H]1C,-0.253 (inactive),0.72,-0.569,-1.21 (inactive),–,–
CO[C@H]1COC(=O)CC=C[C@H](C)[C@@H](OC)COC(=O)[C@H](Cc2ccccc2)NC(=O)CC=C[C@@H]1C,-0.254 (inactive),-0.42,0.0429,-0.426 (inactive),–,–
CO[C@@H]1COC(=O)[C@H](COCc2ccccc2)NC(=O)CC=C[C@@H](C)[C@H](OC)COC(=O)[C@H](COCc2ccccc2)NC(=O)CC=C[C@H]1C,0.271 (inactive),-0.713,-0.989,0.421 (inactive),–,–
CO[C@H]1COC(=O)[C@H](CCSC)NC(=O)CC=C[C@@H](C)COC(=O)[C@@H](OCc2ccccc2)C=C[C@@H]1C,0.786 (inactive),0.581,-0.115,0.26 (inactive),–,–
C#CCCCON=C1C[C@@H](O)[C@@H](O)[C@@H]2[C@@H]3C(=O)N(Cc4ccc5c(c4)OCO5)C(=O)[C@@H]3CC[C@H]12,0.892 (inactive),0.783,0.594,-0.469 (inactive),–,–
CO[C@@H]1COC(=O)[C@H](C)NC(=O)CC=C[C@@H](C)[C@H](NS(=O)(=O)c2ccc(C)cc2)COC(=O)CC=C[C@@H]1C,-0.44 (inactive),-0.507,0.635,0.769 (inactive),–,–
CCN1C(C)=C(C(=O)OC)[C@@H](c2ccccc2)N2C(=O)[C@@]3(C(=O)OC)O[C@@]12[C@@H]1C(=O)CCC[C@@H]13,-0.147 (inactive),-1.03,-0.625,-0.386 (inactive),–,–
CCN1C(C)=C(C(=O)OC)[C@@H](c2ccccc2)N2C(=O)[C@](O)(C(=O)OC)[C@@H](c3ccccc3)C(C(C)=O)=C12,-0.192 (inactive),-1.35,-1.56,-1.27 (inactive),–,–
CO[C@@H]1COC(=O)[C@H](C)NC(=O)CC=C[C@@H](C)[C@H](OC)COC(=O)[C@H](C)NC(=O)CC=C[C@H]1C,-0.479 (inactive),0.132,0.363,0.229 (inactive),–,–
CC(=O)Nc1ccc([C@H]2[C@H](C)CC[C@H]3C(=O)N4[C@@H](CC[C@@H](C)[C@@H]4c4ccc(NC(C)=O)cc4)C(=O)N32)cc1,1.46 (inactive),0.757,0.179,-6.37 (inactive),–,–
CO[C@H]1COC(=O)CC=C[C@@H](C)COC(=O)[C@@H](C)NC(=O)CC=C[C@@H]1C,0.89 (inactive),0.405,-0.437,0.382 (inactive),–,–
C[C@@H]1NC(=O)CC=C[C@@H](C)[C@@H]2C=C[C@H](O)[C@@H](COC(=O)[C@H](C)NC(=O)CC=C[C@@H](C)[C@@H]3C=C[C@H](O)[C@@H](COC1=O)O3)O2,-0.217 (inactive),0.221,-1.47,0.881 (inactive),–,–

Structure (SMILES),composite z-score [1],composite z-score (XIP peptide (Xip251-270)),z-score [2],z-score [3],z-score [4],z-score [5]
C[C@@H]1CC[C@H]2C(=O)N3CCC[C@H]3C(=O)N2[C@H]1c1ccc(Br)cc1,0.557 (inactive),-0.374,0.371,0.0636 (inactive),–,–
CO[C@@H]1COC(=O)CC=C[C@@H](C)[C@H](OC)COC(=O)CC=C[C@H]1C,-0.583 (inactive),0.428,0.674,-0.26 (inactive),–,–
CO[C@@H]1COC(=O)CC=C[C@H](C)COC(=O)[C@H](Cc2ccccc2)NC(=O)CC=C[C@H]1C,0.717 (inactive),0.18,0.684,-0.631 (inactive),–,–
CO[C@H]1COC(=O)[C@H](C)COC(=O)[C@H](Cc2ccccc2)NC(=O)CC=C[C@H]1C,-0.454 (inactive),0.613,0.724,0.57 (inactive),–,–
CCN1C(C)=C(C(=O)OC)[C@@H](c2ccccc2)N2C(=O)[C@@]3(C(=O)OC)O[C@@]12[C@@H]1C(=O)N(c2ccccc2)C(=O)[C@@H]13,0.357 (inactive),0.9,-0.425,-0.559 (inactive),–,–
C=CCc1cccc([C@@H]2[C@@H](C)CC[C@H]3C(=O)N4[C@H](c5cccc(CC=C)c5)[C@@H](C)CC[C@H]4C(=O)N23)c1,0.718 (inactive),0.336,-0.729,-3.9 (inactive),–,–
C[C@@H]1C=CCC(=O)OC[C@H]2O[C@@H](C=C[C@@H]2O)[C@H](C)C=CCC(=O)OC[C@H]2O[C@H]1C=C[C@@H]2O,0.424 (inactive),0.466,-2.25,-1.31 (inactive),–,–
CO[C@H]1COC(=O)[C@@H](OCc2ccccc2)C=C[C@H](C)[C@@H](OC)COC(=O)[C@H](OCc2ccccc2)C=C[C@@H]1C,-1.11 (inactive),-0.267,0.313,0.371 (inactive),–,–
CO[C@H]1COC(=O)[C@@H](C)COC(=O)[C@H](Cc2ccccc2)NC(=O)CC=C[C@H]1C,-0.0968 (inactive),0.172,-0.178,0.485 (inactive),–,–
COC(=O)C1=C(C)N(Cc2ccccc2)c2c(C(=O)OC)c(C(=O)OC)c(C(=O)OC)c(=O)n2[C@@H]1c1ccccc1,0.17 (inactive),-0.0775,0.149,-2.2 (inactive),–,–
CO[C@H]1COC(=O)[C@@H](C)NC(=O)CC=C[C@@H](C)[C@H](OC)COC(=O)CC=C[C@@H]1C,0.649 (inactive),0.517,-0.243,0.334 (inactive),–,–
COc1cc([C@@H]2N[C@H](C(=O)O)Cc3c2[nH]c2ccccc32)cc(OC)c1OC,-0.374 (inactive),0.564,-0.0372,-1.66 (inactive),–,–
CO[C@@H]1COC(=O)[C@@H]2CCCN2C(=O)CC=C[C@@H](C)[C@H](OC)COC(=O)[C@@H]2CCCN2C(=O)CC=C[C@H]1C,0.284 (inactive),0.352,0.583,-0.507 (inactive),–,–
C=C[C@H](OC)[C@@H](OC(=O)Nc1ccc(SC)cc1)c1ccc(O)c(F)c1,2.52 (inactive),0.719,0.188,-2.14 (inactive),-1.07 (inactive),-0.478 (inactive)
O=C1OCC=C[C@H]2OC34C=CCN(Cc5ccccc5)C(=O)[C@H]3N(CCO)C(=O)[C@@H]4[C@@H]12 (stereo not given in full),-0.132 (inactive),0.666,0.438,-4.18 (inactive),0.373 (inactive),0.252 (inactive)
C=CCNC(=O)[C@H]1[C@@H]2C(=O)O[C@@H](c3ccccc3)[C@@H](c3ccccc3)N2[C@@H](c2ccc(O)cc2)[C@]12C(=O)Nc1ccc(C#CCNC(N)=O)cc12,0.342 (inactive),0.0866,-0.491,-2.56 (inactive),0.191 (inactive),0.424 (inactive)
CC(=O)NCCCC[C@@H]1NC(=O)[C@@H]2C[C@H](C(=O)NCc3ccc(F)cc3)[C@H](c3cccc(OCCO)c3)N2C1=O,0.356 (inactive),0.117,0.447,-4.11 (inactive),0.676 (inactive),0.312 (inactive)
O=C1OCCC=C[C@H]2OC34C=CCN(Cc5ccccc5)C(=O)[C@H]3N(CCO)C(=O)[C@@H]4C12 (stereo not given in full),-0.525 (inactive),-1.24,-1.92,-2.7 (inactive),-0.618 (inactive),-0.732 (inactive)
C=C(C)[C@@H]1CC=C(C(O)C2C=CC3C(=O)NC(=O)C3N2Nc2ccccn2)CC1 (stereo not given in full),0.745 (inactive),0.718,0.982,-3.65 (inactive),0.129 (inactive),-0.126 (inactive)
COCCOC(=O)N1C(=O)[C@@]2(c3cc(C#CC4=CCCCC4)ccc31)[C@H](C(=O)NC[C@H](O)c1ccccc1)[C@H]1C(=O)O[C@H](c3ccccc3)[C@H](c3ccccc3)N1[C@@H]2c1ccc(OCCO)cc1,-0.361 (inactive),0.612,-1.73,2.05 (inactive),0.0381 (inactive),0.231 (inactive)
Cc1ccc(S(=O)(=O)N[C@H]2COC(=O)CC=C[C@H](C)COC(=O)N[C@@H](C)C(=O)CC=C[C@@H]2C)cc1,-0.478 (inactive),0.619,-1.23,-1.11 (inactive),–,–
C[C@@H]1CC[C@H]2C(=O)N3[C@@H](CC[C@@H](C)[C@@H]3c3cccc(N4CCOCC4)c3)C(=O)N2[C@H]1c1cccc(N2CCOCC2)c1,0.66 (inactive),0.705,-0.529,-4.07 (inactive),–,–
